Assay results: PubChem BioAssay (Tox21)
Results filed as inconclusive are left out. A call without a number means that no potency is given here. Calls of active or inactive are those of the source. The call rests on the fitted dose curve.

Assay: qHTS assay to identify small molecule agonists of the hypoxia (HIF-1) signaling pathway - cell viability counter screen (AID 1224844); further: nearly all actives have a fitted effect of over 50% in size
Conditions: HRE-bla ME-180 viability, CellTiter-Glo luminescence, 17 h; series mostly up to 76.8 µM
How it was run: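 Cells (HRE-bla ME-180, 2,000 per well) sat 5 hrs at 37C, got compound for 17 hrs, were read for CCF4-AM FRET, and were finally lysed with CellTiter-Glo for a 30 min room-temperature luminescence read.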

Row | Structure (SMILES) | Potency | activity change, negative = cytotoxicity
1 | Cc1cccc(C)c1NC(=O)CN1CCCCCC1 | inactive | –
2 | OCCN(CCO)CCN(CCO)CCO | inactive | –
3 | CCOC(=O)NCCC[Si](OCC)(OCC)OCC | inactive | –
4 | O=C(CCCl)NCc1ccccc1 | inactive | –
5 | O=c1[nH]cnc2c1ncn2[C@@H]1O[C@H](CO)[C@@H](O)[C@H]1O | inactive | –
6 | C=CC1CO1 (configuration not stated) | inactive | –
7 | C[C@]12C(=O)OC(=O)[C@H]1[C@H]1C=C[C@@H]2C1 | inactive | –
8 | NNS(=O)(=O)c1ccc(Oc2ccc(S(=O)(=O)NN)cc2)cc1 | inactive | –
9 | CN1CCN(C2=Nc3cc(F)ccc3Cc3ccccc32)CC1 | inactive | –
10 | Cc1cn([C@@H]2O[C@H](CO)[C@@H](O)[C@@H]2F)c(=O)[nH]c1=O | inactive | –
11 | CCCc1c2oc(C(=O)O)cc(=O)c2cc2c(=O)cc(C(=O)O)n(CC)c12 | inactive | –
12 | Cc1ncc(CO)c(CN)c1O | inactive | –
13 | NC1=NCC2c3ccccc3Cc3ccccc3N12 (configuration not stated) | inactive | –
14 | FC(F)(F)C(Cl)(Cl)Cl | inactive | –
15 | CCCOCCC | inactive | –
16 | Cc1cc2c(s1)Nc1ccccc1N=C2N1CCN(C)CC1 | inactive | –
17 | CCC(=O)Nc1ccc(O)cc1 | inactive | –
18 | CCC/C=C/CO | inactive | –
19 | C[C@@H]1CN(c2c(F)c(F)c3c(=O)c(C(=O)O)cn(C4CC4)c3c2F)C[C@H](C)N1 | – | 2.14% [at 15.8 µM] (inactive)
20 | CCOC(=O)c1cc(=O)c2c(OCC(COc3cccc4oc(C(=O)OCC)cc(=O)c34)OC(=O)[C@@H](N)CCCCN)cccc2o1 | inactive | –
21 | CCc1cc2cc(OC)c(OC)cc2c(Cc2ccccc2)n1 | inactive | –
22 | O=C(O)[C@@H]1CSCN1 | inactive | –
